Experimental data: paper PMC4336329 (PLoS ONE, 2015)
Hit rate of the full screen: of about 310,000 compounds, about 14,000 (4.5%) showed an effect of 50% or more. The effect is printed as a negative number. For the sample, strong results were picked, then their nearest neighbours and some compounds at random.

target: human ether-à-go-go-related gene (hERG) potassium channel (human, UniProt Q12809); assay: primary screen, population patch clamp on CHO cells stably expressing hERG; higher = less effect of the substance
Sequence (Q12809 whole entry, looked up): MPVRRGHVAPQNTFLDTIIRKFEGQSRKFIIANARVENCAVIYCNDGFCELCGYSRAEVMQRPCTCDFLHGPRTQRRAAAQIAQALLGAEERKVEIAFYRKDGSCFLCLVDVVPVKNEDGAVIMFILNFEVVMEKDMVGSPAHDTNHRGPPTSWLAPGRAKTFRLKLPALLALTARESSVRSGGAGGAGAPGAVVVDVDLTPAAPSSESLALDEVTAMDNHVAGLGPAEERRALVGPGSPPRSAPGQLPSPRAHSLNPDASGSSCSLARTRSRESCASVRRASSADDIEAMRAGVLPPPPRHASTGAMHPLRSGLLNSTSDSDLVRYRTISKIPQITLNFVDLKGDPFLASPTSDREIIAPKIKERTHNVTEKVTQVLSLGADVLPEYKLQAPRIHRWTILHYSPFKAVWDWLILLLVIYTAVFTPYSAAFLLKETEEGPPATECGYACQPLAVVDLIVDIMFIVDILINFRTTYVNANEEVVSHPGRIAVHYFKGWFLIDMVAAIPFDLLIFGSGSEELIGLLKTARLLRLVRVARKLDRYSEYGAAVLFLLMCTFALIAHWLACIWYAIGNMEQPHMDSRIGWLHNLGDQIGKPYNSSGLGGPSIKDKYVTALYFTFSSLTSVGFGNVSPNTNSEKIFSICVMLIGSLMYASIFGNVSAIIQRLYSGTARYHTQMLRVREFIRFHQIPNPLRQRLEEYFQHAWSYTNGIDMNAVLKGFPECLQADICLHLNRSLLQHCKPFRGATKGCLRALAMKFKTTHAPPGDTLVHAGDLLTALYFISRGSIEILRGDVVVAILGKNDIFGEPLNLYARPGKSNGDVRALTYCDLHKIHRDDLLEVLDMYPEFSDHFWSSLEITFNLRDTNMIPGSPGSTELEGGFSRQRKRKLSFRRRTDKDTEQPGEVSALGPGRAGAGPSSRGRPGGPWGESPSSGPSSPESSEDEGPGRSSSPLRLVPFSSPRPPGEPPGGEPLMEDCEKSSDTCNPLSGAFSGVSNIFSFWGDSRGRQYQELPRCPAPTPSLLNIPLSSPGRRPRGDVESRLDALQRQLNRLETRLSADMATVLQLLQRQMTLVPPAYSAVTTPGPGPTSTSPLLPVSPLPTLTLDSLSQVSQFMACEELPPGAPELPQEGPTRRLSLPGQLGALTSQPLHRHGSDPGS
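Also: peak tail current of the secondary pulse compared with the same well before compound.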

| Compound | hERG current change (%, negative = inhibition) at 10uM |
| --- | --- |
| O=C(/C=C/c1ccc(F)cc1)NCC1(c2ccccc2)CCOCC1 | -50.5% |
| C/C(=N\Nc1ccccc1)c1c(O)n(Cc2ccccc2)c(=O)[nH]c1=O | 8.42% |
| CCOc1ccc(C(=O)NCCNC(=O)c2ccc(OCC)cc2)cc1 | 9.15% |
| O=C(C1=C[C@@H](c2coc3ccccc3c2=O)C[C@@H](OCc2ccc(CO)cc2)O1)N1CCOCC1 | -24.7% |
| COc1ccccc1C(=O)N1CCN(c2nc3cc(C)c(C)cc3cc2C#N)CC1 | -2.28% |
| COCc1c(C(=O)NCc2ccccc2CN2CCCC2)oc2ccccc12 | -66.4% |
| CCN(CC)C(=O)CSc1nnc(-c2ccccc2)n1-c1ccccc1 | 17.8% |
| CCOc1ccc(NC(=O)CCC(=O)OC)cc1 | -1.95% |
| CCc1ccc(Nc2nc(N3CCOCC3)nc(N3CCOCC3)n2)cc1.Cl | 8.6% |
| Cc1ccc(C2=NN(C(=O)c3cccs3)C(c3ccccc3O)C2)cc1 (stereo not drawn) | 34% |
| O=S(=O)(c1cccc2nonc12)N1CCN(c2ccccc2F)CC1 | 4.42% |
| S=c1[nH]cnc2scc(-c3ccc(Br)cc3)c12 | 0.154% |
| C=CCn1c(O)c(N=NC(=O)c2cccnc2)c2cc(Br)ccc21 | -16.1% |
| Cc1ccc(S(=O)(=O)N(CC(=O)N2CCC(C)CC2)c2ccccc2)cc1 | -26.4% |
| CCCCOc1c(Br)cc(CNCCCN2CCOCC2)cc1OC.Cl | -35% |
| Cc1c(O)ccc2c(CN3CCN(CCO)CC3)cc(=O)oc12 | 3.5% |
| CCCCCCCCN[C@H](C)[C@@H](O)c1ccc(SC(C)C)cc1 | -67.4% |
| CCCc1oc(C(=O)O)cc1CN1CCOCC1.Cl | 8.54% |
| CCn1cc(C(=O)NCc2ccc3c(c2)OCO3)c(=O)c2cc(F)c(N3CCN(C)CC3)cc21 | -37.2% |
| COc1ccc(N2CCN(S(=O)(=O)c3c(C)nc4sccn4c3=O)CC2)cc1 | -9.86% |

| Compound | hERG current change (%, negative = inhibition) at 10uM |
| --- | --- |
| Cc1c(CN2CCC(C(=O)Nc3cccc(-c4cccc(Cl)c4)c3)CC2)cnn1C | -61.4% |
| CSc1ncc(OCc2ccccc2)c(=O)[nH]1 | 8.39% |
| CC(=O)c1ccccc1NS(=O)(=O)c1cccc2nonc12 | -52.2% |
| CC(=O)Nc1ccc2nc(SCC(=O)N3CCOCC3)sc2c1 | 18.9% |
| COc1cccc(CC2(CO)CCCN(Cc3[nH]c4ccc(C)cc4c3C)C2)c1 (stereo not drawn) | -74.7% |
| O=C(CCc1ccccc1)Nc1ccnn1C1CCN(Cc2ncc[nH]2)CC1 | 19% |
| Cc1nc(N2CCN(C(=O)c3ccco3)CC2)c(C#N)c2c1CCCC2 | 3.21% |
| COc1cc(CNCc2ccccn2)ccc1OCc1ccc(Cl)cc1.Cl | -56.8% |
| COc1ccc(N2CCN(C(=O)c3cc(C4CC4)nn3-c3ccccc3)CC2)cc1 | -44.4% |
| COc1ccc(NC(=O)N2c3ccc(OC)cc3C(C)=CC2(C)C)cc1 | 20.1% |
| CC(=O)c1cc(F)c(N2CCN(c3ccc([N+](=O)[O-])cc3F)CC2)cc1C | -12.3% |
| Cc1ccsc1C(=O)N1CCCC(CCC(=O)NCc2ccccc2F)C1 (stereo not drawn) | -7.46% |
| Cc1ccc2c(c1)NC(=O)C(CC(=O)NCCCN1CCCC1=O)O2 (stereo not drawn) | 16.5% |
| Cc1cc(-c2nnc(SCC(=O)Nc3cccc(F)c3)n2N)n[nH]1 | 6.38% |
| COc1cccc(CC2(CO)CCCN(Cc3sc(N4CCCC4)nc3Cl)C2)c1 (stereo not drawn) | -27.2% |
| C=CCNc1nc(-c2c(C)nc3sccn23)cs1 | -10.1% |
| CCCN1CCC(NC23CC4CC(CC(C4)C2)C3)CC1 | 22.1% |
| CCOC(=O)N1CCC(NC(=O)C2CCCN(Cc3nc(-c4cccc(Cl)c4)oc3C)C2)CC1 (stereo not drawn) | -72.2% |
| CCCc1cc(=O)[nH]c(SCC(=O)NN(c2ccccc2)c2ccccc2)n1 | -1.04% |
| O=S(=O)(Nc1ccc2ccccc2c1)c1ccccc1 | 1.5% |

| Compound | hERG current change (%, negative = inhibition) at 10uM |
| --- | --- |
| O=C(NC1CCN(Cc2ccccc2)CC1)C1CCCN(c2nnc(-n3cccc3)s2)C1 (stereo not drawn) | -69.8% |
| Cc1cccc[n+]1CC(=O)c1ccc(NC(=O)c2ccccc2)cc1.[Br-] | 28.6% |
| Cc1ccc2nc(C)cc(N/N=C/c3cccc(O)c3)c2c1 | 12.4% |
| O=C(CN1CCOCC1)Nc1cc(C(F)(F)F)ccc1Cl | -0.356% |
| Cc1ccc(-n2cc(CCCCCCCCC(=O)O)nn2)cc1 | -12.3% |
| COc1ccccc1-n1c(SCC(=O)Nc2cccc3ccccc23)nc(O)cc1=O | 5.56% |
| Cc1cc(OCC(O)CN2C(C)CCCC2C)ccc1C(C)C (stereo not drawn) | -32.4% |
| CCc1nc(SCC(=O)N2CCC(C)CC2)c2c(=O)n(C)c(=O)n(C)c2n1 | -11.6% |
| Cc1cc(C)c(-c2cc(C)nc3ncnn23)c(C)c1 | 7.75% |
| CCC(CC)NC(=O)CCCSc1nc2ccccc2[nH]1 | 22.3% |
| Cc1cc(=O)oc2cc(OCC(=O)NC3CCCC3)ccc12 | -67.2% |
| CCN(CC)S(=O)(=O)c1ccc(N2CCOCC2)c(NC(=O)CNCCc2ccccc2)c1.O=C(O)C(=O)O | -63.8% |
| Cc1nnc(SCC(=O)Nc2ccc3c(c2)OCCO3)n1N | 12.4% |
| Cc1csc(C(C#N)C(=O)c2ccncc2)n1 (stereo not drawn) | 19.2% |
| COc1cc2c(cc1OC)C(C(=O)NCc1cccnc1)C(c1cccnc1)N(C)C2=O (stereo not drawn) | 9.05% |
| CCS(=O)(=O)N1N=C(c2cccc(NS(C)(=O)=O)c2)CC1c1ccc(C)cc1 (stereo not drawn) | -73.9% |
| CN(CC(=O)Nc1cc(S(=O)(=O)N2CCCC2)ccc1Cl)Cc1cccs1 | -16% |
| Cc1ccc(C(=O)CCC(=O)Nc2cccc(C)c2)cc1 | 15.3% |
| Cc1cc(Cl)ccc1OCC(=O)NNC(=O)C1CSC2(C)CCC(=O)N12 (stereo not drawn) | -18.5% |
| Cc1cccc(NC(=O)c2cccc(S(=O)(=O)N(C)c3ccccc3)c2)n1 | -28.7% |
